In the antibiotic and cytotoxicity screens of Wong et al. (2023):
The campaign covered roughly 39,000 compounds. About 1,500 (3.8%) were called active. Many of the other results were omitted from the sample, so actives are more common in it than they were.

tested on: HSkMC (human skeletal muscle cells); test: cytotoxicity call (relative viability < 0.9); details: 10 µM

| Structure (SMILES) | cytotoxicity call |
| --- | --- |
| C[C@@H]1CCCCO[C@H](CN(C)Cc2ccc(C(=O)O)cc2)[C@@H](C)CN([C@@H](C)CO)C(=O)c2cc(NC(=O)Nc3cccc4ccccc34)ccc2O1 | inactive |
| C=CC[C@@H](CC(=O)N[C@@H](CO)Cc1ccccc1)C(=O)NC[C@@H](OC(=O)[C@@H](CC=C)Cc1ccc(F)cc1)c1ccccc1 | inactive |
| CO[C@H]1O[C@H](CO)[C@@H](OC(=O)Nc2ccccc2-c2ccccc2)[C@H](OC(=O)Nc2ccc3c(c2)OCO3)[C@H]1OC(=O)Nc1ccc2c(c1)OCO2 | inactive |
| CNC[C@@H]1Oc2ccc(NS(=O)(=O)c3cn(C)cn3)cc2C(=O)N([C@H](C)CO)C[C@H]1C | inactive |
| C[C@H](CO)N1C[C@H](C)[C@H](CN(C)C(=O)Nc2ccccc2)Oc2ccc(NC(=O)Nc3ccc(C(F)(F)F)cc3)cc2C1=O | active |
| COc1ccc([Si](C)(C)[C@H]2[C@H](CCO)O[C@@]3(C(=O)N(Cc4ccccc4)c4ccc(N5C(=O)c6cccc7cccc5c67)cc43)[C@@H]2C)cc1 | inactive |
| C[C@@H]1CN([C@@H](C)CO)C(=O)c2cc(NS(=O)(=O)c3ccccc3)ccc2O[C@H]1CN(C)Cc1ccc(Oc2ccccc2)cc1 | inactive |
| C[C@@H]1CN([C@H](C)CO)C(=O)c2c(c3ccccc3n2C)-c2ccccc2CO[C@@H]1CN(C)Cc1ccccc1C(F)(F)F | active |
| COc1ccc2c(-c3ccc(Cl)cc3)c(C)oc2c1 | inactive |
| CC1(C)OC(=O)C2(C(=O)O1)[C@@H](c1ccc(-c3ccc(-c4ccc(O)cc4)cc3)cc1)CC(=O)C[C@H]2c1ccccc1 | inactive |
| C[C@H](CO)N1C[C@H](C)[C@H](CN(C)C(=O)Nc2ccc3c(c2)OCO3)OCCCC[C@H](C)Oc2ccc(NC(=O)CCCCCC(=O)Nc3ccccc3N)cc2C1=O | inactive |
| C[C@@H]1CCCCO[C@H](CN(C)Cc2ccc(C(F)(F)F)cc2)[C@@H](C)CN([C@H](C)CO)C(=O)c2cc(NS(=O)(=O)c3ccc(Cl)cc3)ccc2O1 | inactive |
| C[C@H](CO)N1C[C@H](C)[C@H](CN(C)Cc2ccccc2)OCCCC[C@H](C)Oc2ccc(NC(=O)Nc3cccc4ccccc34)cc2C1=O | inactive |
| COc1ccc(S(=O)(=O)Nc2ccc3c(c2)CC(=O)N([C@H](C)CO)C[C@@H](C)[C@H](CN(C)Cc2ccc(Oc4ccccc4)cc2)O3)cc1 | active |
| Cc1noc(C)c1S(=O)(=O)Nc1ccc2c(c1)C(=O)N([C@H](C)CO)C[C@@H](C)[C@H](CN(C)S(=O)(=O)c1cn(C)cn1)O2 | inactive |
| CN(C)CC(=O)N1[C@@H]2Cn3c(ccc(C4=CCCC4)c3=O)[C@H]1[C@@H](C(=O)NCC1CC1)[C@@H]2CO | inactive |
| C[C@@H]1CN([C@@H](C)CO)C(=O)Cc2cc(NC(=O)Nc3ccc(C(F)(F)F)cc3)ccc2O[C@@H]1CN(C)C(=O)NC1CCCCC1 | active |
| CO[C@H]1O[C@H](CO)[C@@H](OC(=O)Nc2cccc(F)c2)[C@H](OC(=O)Nc2ccccc2-c2ccccc2)[C@H]1OC(=O)Nc1ccccc1-c1ccccc1 | active |
| c1ccc(CCNc2ccnc3cc4ccccc4cc23)cc1 | active |
| CN1CCN(C(=O)[C@@H]2[C@@H](CO)[C@@H]3Cn4c(cccc4=O)[C@H]2N3S(=O)(=O)c2ccccc2F)CC1 | inactive |
| C[C@H](CO)N1C[C@H](C)[C@@H](CN(C)C(=O)Nc2cccc3ccccc23)Oc2c(NS(=O)(=O)c3ccc(F)cc3)cccc2C1=O | inactive |

| Structure (SMILES) | cytotoxicity call |
| --- | --- |
| Cc1ccc(C(N)=S)c(=O)[nH]1 | inactive |
| C[C@@H]1CN([C@@H](C)CO)C(=O)c2c(c3ccccc3n2C)-c2ccccc2CO[C@H]1CN(C)C(=O)Nc1cccc(Cl)c1Cl | inactive |
| COc1cccc(S(=O)(=O)Nc2ccc3c(c2)[C@H]2C[C@@H](CC(=O)NCCc4ccccc4)O[C@H](CO)[C@H]2O3)c1 | active |
| C[C@@H]1CCCCO[C@@H](CN(C)S(C)(=O)=O)[C@H](C)CN([C@@H](C)CO)C(=O)c2cc(NC(=O)CCCN(C)C)ccc2O1 | inactive |
| CCC(=O)Nc1ccc2c(c1)C(=O)N(C)C[C@H](OC)[C@@H](C)CN(C(=O)CN1CCOCC1)[C@H](C)CO2 | inactive |
| CO[C@@H]1CN(C)C(=O)c2cc(NS(C)(=O)=O)ccc2OC[C@@H](C)N(C(=O)C2CCOCC2)C[C@@H]1C | inactive |
| C[C@H]1COC(=O)[C@H](NC(=O)OCC2c3ccccc3-c3ccccc32)CC=CC[C@@H](CC(=O)NCCO)C(=O)N1 | inactive |
| Nc1ncccc1-c1nc2ccc(-c3ccccc3)nc2n1-c1ccc(C2(N)CCC2)cc1 | active |
| Cc1noc(C)c1NC(=O)N(C)C[C@H]1Oc2ccc(NS(C)(=O)=O)cc2CC(=O)N([C@H](C)CO)C[C@@H]1C | inactive |
| C[C@@H]1CN([C@@H](C)CO)C(=O)c2cc(NC(=O)CCCCCC(=O)Nc3ccccc3N)ccc2O[C@H]1CN(C)C(=O)Nc1ccc(F)cc1 | inactive |
| COCCOC(=O)N1C(=O)[C@@]2(c3cc(C#Cc4ccc(OC)cc4)ccc31)[C@H](c1ccc(OCCO)cc1)N1[C@H](c3ccccc3)[C@H](c3ccccc3)OC(=O)[C@H]1[C@@H]2C(N)=O | inactive |
| C[C@H](CO)N1C[C@H](C)[C@@H](CN(C)CC2CCCCC2)Oc2c(NC(=O)c3ccc(-c4nccs4)cc3)cccc2C1=O | inactive |
| O=C(C[C@H]1CC[C@@H](NC(=O)Cc2ccccn2)[C@H](CO)O1)NCCCN1CCOCC1 | inactive |
| CC(C)C#Cc1cnc2c(c1)C(=O)N([C@@H](C)CO)C[C@H](C)[C@@H](CN(C)C(=O)c1ccc3c(c1)OCO3)O2 | inactive |
| CC(C)C[N+]1(C)Cc2ccccc2C1 | inactive |
| Cc1noc(C)c1NC(=O)N(C)C[C@@H]1OCCCC[C@@H](C)Oc2ccc(NS(=O)(=O)c3ccc(Cl)cc3)cc2C(=O)N([C@H](C)CO)C[C@H]1C | inactive |
| Cc1ccc(S[C@]2(C(=O)NCc3ccccc3)CC(=O)N(Cc3cc(C(F)(F)F)cc(C(F)(F)F)c3)[C@@H]2c2ccc(CO)cc2)cc1 | inactive |
| C[C@@H](NC(=O)C[C@@H]1CC[C@H](NC(=O)CN2CCOCC2)[C@H](CO)O1)c1ccccc1 | inactive |
| C[C@H](CO)N1C[C@H](C)[C@H](CN(C)Cc2ccc(Cl)c(Cl)c2)Oc2ccc(NC(=O)Nc3ccc(F)cc3)cc2CC1=O | active |
| C[C@H]1CN([C@@H](C)CO)C(=O)c2cc(NC(=O)C3CC3)ccc2O[C@H]1CN(C)Cc1ccc(Oc2ccccc2)cc1 | inactive |
| COc1ccc(S(=O)(=O)Nc2ccc3c(c2)C(=O)N([C@@H](C)CO)C[C@H](C)[C@H](CN(C)Cc2ccc(C(=O)O)cc2)OCCCC[C@H](C)O3)cc1 | inactive |

| Structure (SMILES) | cytotoxicity call |
| --- | --- |
| Cc1noc(C)c1NC(=O)Nc1ccc2c(c1)C(=O)N([C@@H](C)CO)C[C@H](C)[C@H](CN(C)C(=O)Nc1ccc(F)cc1)OCCCC[C@H](C)O2 | inactive |
| CC(C)NC(=O)N(C)C[C@H]1OCCCC[C@@H](C)Oc2ccc(NC(=O)Nc3ccc(C(F)(F)F)cc3)cc2C(=O)N([C@@H](C)CO)C[C@H]1C | inactive |
| C[C@@H]1CN([C@H](C)CO)C(=O)Cc2cc(NC(=O)CCN3CCOCC3)ccc2O[C@@H]1CN(C)Cc1ccccc1 | inactive |
| C[C@@H]1CN([C@H](C)CO)C(=O)Cc2cc(NC(=O)Nc3ccc(C(F)(F)F)cc3)ccc2O[C@H]1CN(C)Cc1ccc2c(c1)OCO2 | inactive |
| C[C@@H]1CCCCO[C@@H](CN(C)CC2CC2)[C@H](C)CN([C@H](C)CO)C(=O)c2cc(NC(=O)Nc3cccc4ccccc34)ccc2O1 | inactive |
| O=C1OC2(c3ccc(O)cc3Oc3cc(O)ccc32)c2ccccc21 | inactive |
| C[C@H](CO)N1C[C@H](C)[C@H](CN(C)CC2CC2)OCCCC[C@H](C)Oc2ccc(NC(=O)Nc3cccc4ccccc34)cc2C1=O | inactive |
| CN(C)CCCCNC(=O)[C@H]1C[C@H]2C(=O)N3CCC[C@H]3C(=O)N2[C@H]1c1cccc(OCCO)c1 | inactive |
| C[C@@H]1CN([C@H](C)CO)C(=O)c2cc(NC(=O)Cc3cn(C)c4ccccc34)ccc2O[C@@H]1CN(C)C(=O)Nc1cccc2ccccc12 | active |
| C[C@@H]1CCCCO[C@@H](CN(C)Cc2ccc(C(F)(F)F)cc2)[C@H](C)CN([C@H](C)CO)C(=O)c2cc(NC(=O)NC3CCCCC3)ccc2O1 | inactive |
| Cc1c2occ(C(C)(C)C)c2cc2c3c(c(=O)oc12)CCCC3 | inactive |
| CC(=O)CNC(=O)Cc1ccccc1 | inactive |
| C[C@@H]1CN([C@@H](C)CO)C(=O)Cc2cc(NC(=O)NC3CCCCC3)ccc2O[C@@H]1CN(C)C(=O)Nc1cccc2ccccc12 | inactive |
| COc1ccccc1[C@@H](NC(=O)C1CCN(CCOc2ccc(Cl)cc2Cl)CC1)c1ccccn1 | inactive |
| Cc1ccc(S(=O)(=O)N(C)C[C@H]2Oc3ccc(NS(=O)(=O)c4c(C)noc4C)cc3CC(=O)N([C@H](C)CO)C[C@@H]2C)cc1 | inactive |
| C[C@@H]1CN([C@@H](C)CO)C(=O)Cc2cc(NS(=O)(=O)c3ccccc3)ccc2O[C@@H]1CN(C)Cc1ccncc1 | inactive |
| Cc1ccc(F)c(S(=O)(=O)N2[C@@H]3CC[C@@H](C3)[C@H]2c2nc3cccc(OCc4ccc(F)cc4)c3[nH]2)c1 | inactive |
| COc1ccccc1S(=O)(=O)N(C)C[C@@H]1OCc2cnnn2CCCC(=O)N([C@@H](C)CO)C[C@H]1C | inactive |
| Nc1cc(=O)[nH]c(=O)n1-c1ccc(Cl)cc1 | inactive |
